Source: PubChem BioAssay (National Center for Advancing Translational Sciences (NCATS))
Sampled rows, rich in hits. Any-hit rate of the full collection: about 8%.
SW480 rereplic – DNA re-replication induction in SW480 cells. SW480 DNA re-replication, Hoechst DNA content imaging, 48 h. Potency, µM (doses to about 46.1 µM), for the others: at the highest dose re-replication activation, most hits filed as activators. 340,000 tested, 1.8% active. AID 624297; further: % of control where 0% means no effect; nearly all actives have a fitted effect of over 55% in size
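Compounds, transferred as 23 nL by pin tool, were incubated with cells for 48 hr; DNA content per nucleus was then quantified by Hoechst staining and fluorescence plate imaging.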
KB-V1 MDR tox – KB-V1 MDR subline cytotoxicity; KB-V1 MDR cells viability, CellTiter-Glo, 72 h; Potency, µM (series often up to 46.1 µM), hits mostly cytotoxic; 400,000 tested, 3.4% active; further: on the % scale 0 is the no-effect control and ±100 the full control effect; nearly all actives have a fitted effect of over 60% in size
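Potencies derive from concentration-effect curves fitted to normalized luminescence (CellTiter-Glo) of KB-V1 cells treated for 72 h at 37 degrees C in phenol-red-free DMEM containing 10% FBS.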
HT1080NT lethal – kills 2HG-producing HT-1080-NT fibrosarcoma cells | HT-1080-NT fibrosarcoma viability, CellTiter-Glo ATP luminescence, 48 h | Potency, µM (doses to about 46.1 µM), without a hit: at the top dose activity, negative = less viability, usual class: cytotoxic | 360,000 tested, 1.6% active | AID 686970;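 further: NT is the 2HG producing partner of a matched IDH1 knockdown line; 0% = DMSO-treated cells and -100% = media-only wells without cells; nearly all actives have a fitted effect of over 55% in size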
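Compounds were tested in concentration-response format on HT-1080-NT cells for 48 hours at 37 degrees C. Cell viability came from CellTiter-Glo luminescence; curves were classified by r2, response magnitude and activity.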
MCF10A rereplic – inducers of DNA re-replication in MCF 10A breast cells; MCF 10A DNA re-replication, Hoechst nuclear intensity, 48 h; Potency, µM (highest dose often 46.1 µM), for inactives: top-dose activity, positive = re-replication, hits mostly activators; 350,000 tested, 2.9% active; AID 624296; further: % of control where 0% means no effect; nearly all actives have a fitted effect of over 50% in size
HT1080 IDH1KD tx – toxicity to HT-1080 IDH1 knockdown cells (counter line). HT-1080 IDH1 knockdown viability, ATP luminescence, 48 h. Potency, µM (doses to about 46.1 µM), inactives show at the top dose activity, negative = toxicity, actives largely listed as cytotoxic. 360,000 tested, 2% active. AID 686971;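 further: 0% = DMSO wells and -100% = cell-free medium wells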
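HT-1080-IDH1KD cells (IDH1 knocked down), 750/well in RPMI with 5% FBS, treated with compound 48 h at 37 degrees C. Viability by CellTiter-Glo luminescence, normalised to DMSO and no-cell wells; concentration-response curves classed.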
KB-3-1 cytotox – kills parental KB-3-1 adenocarcinoma cells. KB-3-1 viability, CellTiter-Glo ATP luminescence, 72 h. Potency, µM (top dose mostly 46.1 µM), actives largely listed as cytotoxic. 400,000 tested, 1.4% active. AID 1347075; further: on the % scale 0 is the no-effect control and ±100 the full control effect; nearly all actives have a fitted effect of over 60% in size
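Luminescent ATP read-out (CellTiter-Glo) measures survival of drug-naive KB-3-1 cells after 72 h compound exposure at 37 °C. Titration series was screened from lowest to highest concentration, with DMSO vehicle plates as background controls.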
The depositor's hits bear a star; ! = not confirmed by another sample; [ ] = remark or other dose. The call rests on the fitted dose curve; in most records, active means well fitted curve in the direction sought with a large enough effect; inconclusive means small, poorly fitted or top-dose-only effect, or another doubt; inactive means no such curve, though single readings can be large; an effect the other way counts as inactive or inconclusive. Potency means the concentration at half of the fitted maximal effect.

Results for CCOC(=O)C1CCN(C(=O)c2ccc(NS(=O)(=O)c3ccc4[nH]c(=O)[nH]c4c3)cc2)CC1 ?
SW480 rereplic: -5%; KB-V1 MDR tox: inactive; HT1080NT lethal: -2%; MCF10A rereplic: -3%; HT1080 IDH1KD tx: 10%; KB-3-1 cytotox: inactive

What do the screens show for `COC(=O)C(CCSC)NS(=O)(=O)c1ccc(Cl)cc1` (stereo not given)?
SW480 rereplic: -6%; KB-V1 MDR tox: inconclusive; HT1080NT lethal: 3%; MCF10A rereplic: -6%; HT1080 IDH1KD tx: 0%; KB-3-1 cytotox: inactive

How did Cc1ccc(NC(=O)C(=O)NCC(c2cccnc2)N2CCc3ccccc3C2)cc1 (stereo not given) do in these assays?
KB-V1 MDR tox: inactive; KB-3-1 cytotox: inactive

How did Cc1ccccc1C(=O)N1CCN(c2ccc(NC(=O)c3ccc([N+](=O)[O-])o3)cc2)CC1 do in these assays?
SW480 rereplic: 1.6µM*; KB-V1 MDR tox: inconclusive; HT1080NT lethal: 1.3µM*; MCF10A rereplic: inconclusive; HT1080 IDH1KD tx: 2.6µM*; KB-3-1 cytotox: 5.8µM*

What do the screens show for `NC(=S)NN=C1Cc2cccc3cccc1c23`?
SW480 rereplic: -4%; KB-V1 MDR tox: 1.3µM*; HT1080NT lethal: 3%; MCF10A rereplic: -3%; HT1080 IDH1KD tx: 15%; KB-3-1 cytotox: 1.3µM*

What do the screens show for `O=C1CCN(CCc2ccccc2)CCN1[C@H](CSc1ccc(Br)cc1)Cc1ccccc1`?
SW480 rereplic: 0%; KB-V1 MDR tox: inactive; HT1080NT lethal: -13%; MCF10A rereplic: inconclusive; HT1080 IDH1KD tx: -9%; KB-3-1 cytotox: inconclusive

How did Cc1nc(-c2ccccc2)nc2[nH]ccc(=O)c12 do in these assays?
SW480 rereplic: -5%; KB-V1 MDR tox: 9.2µM*; HT1080NT lethal: 25%; MCF10A rereplic: 4%; HT1080 IDH1KD tx: 11%; KB-3-1 cytotox: inconclusive

How did COc1ccc(C(=O)NCC(c2ccc(N(C)C)cc2)N2CCc3ccccc32)cc1 (stereo not given) do in these assays?
KB-V1 MDR tox: inactive; KB-3-1 cytotox: inactive

What do the screens show for `O=S(=O)(c1ccccc1C(F)(F)F)N1CCC(n2cnc3ccccc32)CC1`?
SW480 rereplic: 8%; KB-V1 MDR tox: 9.2µM*; HT1080NT lethal: 1%; MCF10A rereplic: -2%; HT1080 IDH1KD tx: -5%; KB-3-1 cytotox: inactive

Results for Nc1ccc(S(=O)(=O)NNC(=O)C(=O)NNc2ccccc2)cc1 ?
SW480 rereplic: 4%; KB-V1 MDR tox: inactive; HT1080NT lethal: 10µM*; MCF10A rereplic: inconclusive; HT1080 IDH1KD tx: inconclusive; KB-3-1 cytotox: inactive

What do the screens show for `Cc1ccccc1OC(=O)CSc1nnc(-c2ccc3c(c2)OCO3)o1`?
KB-V1 MDR tox: inactive; KB-3-1 cytotox: inactive

What do the screens show for `Cc1ccc(S(=O)(=O)N[C@@H](CC(C)C)C(=O)N2CCC(C(=O)N[C@H](C(=O)O)C(C)C)CC2)cc1`?
SW480 rereplic: 2%; KB-V1 MDR tox: inactive; HT1080NT lethal: 15%; MCF10A rereplic: -28%; HT1080 IDH1KD tx: 8%; KB-3-1 cytotox: inactive

How did Cc1sc(NC(=O)c2ccco2)c(C(c2cccnc2)N2CCC(C)CC2)c1C (stereo not given) do in these assays?
SW480 rereplic: 3%; KB-V1 MDR tox: inconclusive; HT1080NT lethal: 21µM*; MCF10A rereplic: inconclusive; HT1080 IDH1KD tx: 4.6µM*; KB-3-1 cytotox: 18µM*

What do the screens show for `CN1CCCC(n2nc(Cc3ccc(Cl)cc3)c3ccccc3c2=O)CC1` (stereo not given)?
SW480 rereplic: -28%; KB-V1 MDR tox: inconclusive; HT1080NT lethal: 5.2µM*; MCF10A rereplic: 42%; HT1080 IDH1KD tx: 4.1µM*; KB-3-1 cytotox: 6.5µM*

How did O=C(c1ccc(CS(=O)c2ccccc2Cl)o1)N1CCN(c2ccccc2)CC1 (stereo not given) do in these assays?
SW480 rereplic: 2.6µM*; KB-V1 MDR tox: inconclusive; HT1080NT lethal: inconclusive; MCF10A rereplic: inconclusive; HT1080 IDH1KD tx: 0.52µM*; KB-3-1 cytotox: 1µM*
